Four compounds from PubChem BioAssay can be followed below.

A short description of assay [1]: LFS_MB_1R medulloblastoma cell growth inhibition, synergistic combos for chromothripsis tumors, cisplatin or BGB combos (AID 1671452).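 Further: cells exposed for 96 hours before readout.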 The following applies: LFS_MB_1R medulloblastoma cells, stronger effect = higher value.
Assay [2] is described as follows: CRL2098 osteosarcoma cell growth inhibition, synergistic combos for chromothripsis tumors, BGB or cisplatin IC20 combos (AID 1671454).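 Further: cells exposed for 96 h before readout; 0% = vehicle DMSO and 100% = killing by high DMSO.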 The conditions noted are these: CRL2098 osteosarcoma cells, drug combinations, stronger effect = higher value.
Assay [3] in a line: HD-MB03 medulloblastoma cell growth inhibition, synergistic combos for chromothripsis tumors, BGB or cisplatin IC20 combos (AID 1671455; in the data active means inhibition above about 83%;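 further: 0% = vehicle DMSO and 100% = high DMSO as cytotoxic control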). The following applies: HD-MB03 medulloblastoma cells, stronger effect = higher value.
The nature of assay [4]: UWB1.289 ovarian carcinoma cell growth inhibition, synergistic combos for chromothripsis tumors, BGB or cisplatin combos (AID 1671456).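 Further: cells exposed to compound for four days; 0% = vehicle DMSO and 100% = killing by high DMSO.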 The conditions noted are these: UWB1.289 ovarian carcinoma cells, stronger effect = higher value.
A short description of assay [5]: LFS_MB_2R medulloblastoma cell growth inhibition, synergistic combos for chromothripsis tumors, cisplatin combos (AID 1671457).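 Further: cells exposed to compound for four days before readout.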 The following applies: LFS_MB_2R medulloblastoma cells, stronger effect = higher value.
Assay [6] can be described thus: UWB1.289_BRCA1 ovarian cancer growth, cell-based, BGB or cisplatin combinations (AID 1671459). The conditions noted are these: UWB1.289 BRCA1 ovarian carcinoma, drug combinations, stronger effect = higher value.
Assay [7] can be described thus: human astrocyte viability loss, single and combined drugs, cytotoxicity control for chromothriptic childhood tumor combination screen, cell-based, BGB or cisplatin IC20 combos (AID 1671460).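 Further: cells exposed to compounds for 96 hours before viability readout; 0% = vehicle and 100% = killing control.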 The following applies: Human astrocytes, drug combinations, stronger effect = higher value.
The nature of assay [8]: growth inhibition of CRL1545 osteosarcoma cells, cell-based, cisplatin and BGB IC20 combos (AID 1671464).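 Further: cells exposed to compound for 96 hours before readout; 0% = vehicle DMSO and 100% = high DMSO killing control.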 The conditions noted are these: stronger effect = higher value.
A short description of assay [9]: kinase inhibitors against Plasmodium liver-stage infection, cell-based, known kinase inhibitor set, luminescence, hepatoma host viability (AID 624392; call rule not given here;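 further: infected cells incubated roughly two days before readout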). The following applies: Plasmodium liver stage in hepatoma cells, luciferase luminescence, concentration not given here; liver cell % of control: measured here: host liver cell viability; parasite % of control: stronger effect = lower value.

The nature of assay [10]: inhibitors of Cryptococcus chitosan production, flow cytometry, Cibacron Brilliant Red staining (AID 1347148; call rule not given here;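 further: compound exposure lasted three days at 37 degrees C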). The conditions noted are these: Cryptococcus neoformans chitosan, stronger effect = lower value; at 10 µM unless noted.
Where [11] appears, read: measured here: combination with BGB IC40, at 0.05 µM.
[12] abbreviates: measured here: combination with cisplatin, at 0.5 µM.
Setting [13] is: measured here: combination with cisplatin, at 5 µM.
The mark [14] stands for this setting: measured here: combination with BGB at IC20, at 0.5 µM.
Where [15] appears, read: measured here: combination with cisplatin at IC20, at 0.5 µM.
[16] abbreviates: measured here: combo with BGB at IC20, at 0.5 µM.
The mark [17] stands for this setting: measured here: combo with cisplatin at IC20, at 0.5 µM.
[18] abbreviates: measured here: inhibition with BGB combination, at 0.05 µM.
Setting [19] is: measured here: inhibition with cisplatin combination, at 0.05 µM.
Setting [20] is: BGB combination, concentration series, at 5 µM.
[21] abbreviates: cisplatin combination, concentration series, at 5 µM.
[22] abbreviates: measured here: combo with BGB IC20, at 0.5 µM.
[23] abbreviates: measured here: combo with cisplatin IC20, at 0.5 µM.
Where [24] appears, read: measured here: with BGB IC20 combination, at 0.5 µM.
Where [25] appears, read: measured here: with cisplatin IC20 combination, at 0.5 µM.

Values joined by “and” are separate entries in the source; they are usually repeats but may differ in a detail not shown here. Equal entries are not always repeated. More than one record can exist for a structure, and the calls need not agree. Active and inactive are the calls of the source. Unless noted, no stated cut-off is given here; in the data, active means inhibition above about 80%; inactive means the rest.

The term inhibition denotes the change of the read-out against control, counted positive when it falls. Take `C#Cc1cccc(Nc2ncnc3cc(OC)c(OCCCCCCC(=O)NO)cc23)c1`: the inhibition in assay [1] (at 0.5 µM) is 72.7% (inactive) and 57.9% (inactive); in assay [1] (setting [11]), -16.6% and -26.1%; in assay [1] (setting [12]), 88.8% and 73.7%; in [1] (setting [13]), 101% and 99%; in assay [2] (at 0.5 µM), -70.6% (inactive) and -57.7% (inactive); in assay [2] (setting [14]) it was -40.2% and -108%. In addition, the inhibition is -130% and -17.7% in [2] (setting [15]); 45.5% (inactive) and 17.9% (inactive) in [3] (at 0.5 µM); 34.3% and 16.8% in assay [3] (setting [16]); 84.2% and 39.1% in assay [3] (setting [17]); 58.9% (inactive) and 21.7% (inactive) in assay [4] (at 0.5 µM); -23% and -18.1% in assay [4] (setting [18]). Further, the inhibition in assay [4] (setting [19]) is 7.84% and -0.343%; in assay [5] (at 0.5 µM), 80.6% (active) and 5.75% (inactive); in assay [5] (setting [12]), 96% and 17.9%; in assay [5] (setting [13]), 99.8% and 105%; in [6] (setting [20]), 108% and 106%; in [6] (at 0.5 µM), 64.7% (inactive) and 19.7% (inactive). Further, the inhibition in assay [6] (setting [21]) is 128% and 122%; in assay [7] (at 0.5 µM), 63.5% (inactive) and 39.1% (inactive); in assay [7] (setting [22]), 58% and 34.9%; in assay [7] (setting [23]), 64.7% and 42.3%; in assay [8] (at 0.5 µM), 34.3% (inactive) and 15.2% (inactive); in assay [8] (setting [24]) it was 17.9% and 26.4%. The inhibition is 41.6% and 7.54% in [8] (setting [25]); -39.2% and -32.8% in [8] (single agent, at 0.05 µM); 97.8% and 92.8% in [8] (single agent, at 5 µM).
As for `CC(C)(O)c1cc2nc(-c3cnc(N)nc3)nc(N3CCOCC3)c2s1`, in assay [9], the liver cell % of control was 68.4% and 67.7% and 82.5%; the parasite % of control is 539% (inactive) and 545% (inactive) and 563% (inactive).
On to `O=C(/C=C/c1ccc(CN(CCO)CCc2c[nH]c3ccccc23)cc1)NO`, for which the inhibition in [1] (at 0.5 µM) was 88.5% (active); in [1] (setting [11]) it was 0.114%; in assay [1] (setting [12]) it was 107%; in assay [1] (setting [13]), 101%; in assay [2] (at 0.5 µM), 80.2% (active); in assay [2] (setting [14]), 80.4%. In addition, the inhibition in [2] (setting [15]) was 75.9%; in assay [3] (at 0.5 µM) it was 99.8% (active); in assay [3] (setting [16]), 99.8%; in assay [3] (setting [17]), 100%; in assay [4] (at 0.5 µM), 88.8% (active); in assay [4] (setting [18]), 9.36%. The inhibition in [4] (setting [19]) was 34.8%; in assay [5] (at 0.5 µM), 87.1% (active); in assay [5] (setting [12]), 99.3%; in assay [5] (setting [13]), 107%; in assay [6] (setting [20]) it was 126%; in assay [6] (at 0.5 µM), 95.2% (active). Further, the inhibition in assay [6] (setting [21]) is 130%; in assay [7] (at 0.5 µM), 95.2% (active); in assay [7] (setting [22]), 92%; in assay [7] (setting [23]), 97.1%; in assay [8] (at 0.5 µM), 87.1% (active); in assay [8] (setting [24]), 82.2%. Moreover, the inhibition in assay [8] (setting [25]) was determined as 89.4%; in [8] (single agent, at 0.05 µM) it was 86.9%; in [8] (single agent, at 5 µM) it was 94.5%.
With `CCCNC(=O)[C@H]1O[C@@H]1C(=O)N[C@H](C(=O)N1CCC[C@H]1C(=O)OC)C(C)CC` (some centres not stated), in assay [10], the fold fluorescence is 3.89 [at 125.8 µM] (inactive).
